Screening data (PubChem BioAssay)
Vc quorum ag: inducers of Vibrio cholerae quorum light production without autoinducers | 350,000 tested, 0.16% active | activation, % at 18.7 µM | V. cholerae BH1578 lux reporter, luminescence, 6 h; in the data active = activation mostly above about 9.7%, no sharp cut-off; inconclusive = no clear call, values can overlap the other calls; inactive = mostly below about 3.7%
DUSP3 inh: blocks human VHR1 dual specificity phosphatase | recombinant VHR phosphatase, pNPP absorbance | AID 1654 | 290,000 tested, 0.52% active | inhibition, % at 13.3 µM | P51452; in the data active = inhibition above about 50%
Target sequence (P51452 whole entry, looked up): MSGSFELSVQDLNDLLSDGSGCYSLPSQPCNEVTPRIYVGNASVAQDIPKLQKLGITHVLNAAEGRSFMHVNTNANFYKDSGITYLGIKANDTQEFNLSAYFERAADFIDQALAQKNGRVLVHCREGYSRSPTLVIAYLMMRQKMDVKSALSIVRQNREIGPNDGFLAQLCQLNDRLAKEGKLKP
PfHsp40 yeast: restores yeast growth despite PfHsp40 toxicity; growth rescue, % at 12.5 µM; 340,000 tested, 0.68% active; S. cerevisiae expressing PfHsp40, growth rescue, ATP luminescence; in the data active = growth rescue above about 28%, passing the limit was not always enough; inconclusive = no clear call, values can overlap the other calls;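 also: yeast W303a lacking pdr1 and pdr3 grown in galactose medium; growth measured after three days at 30 °C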
SARS 3CLpro inh: SARS-CoV 3CLpro protease inhibition. P0C6X7. recombinant SARS-CoV 3CLpro, quenched FRET peptide cleavage. inhibition, % at 6 µM. 290,000 tested, 0.14% active. AID 1706; in the data active = inhibition above about 12%
BJeLR lethal: BJeLR cell viability loss. 300,000 tested, 0.17% active. BJeLR (HRASV12) viability, CellTiter-Glo ATP luminescence, 48 h. inhibition, % (concentration not given with the values). AID 1554; in the data active = inhibition above about 50%; inconclusive = no clear call, values can overlap the other calls
MazEF act: increases E. coli MazEF RNase cleavage of RNA | P0AE70 | FAM/BHQ RNA-DNA oligo cleavage fluorescence, 5 h | activation, % at 20 µM | 350,000 tested, 0.32% active; in the data active = activation above about 50%
Target sequence (P0AE70 whole entry, looked up): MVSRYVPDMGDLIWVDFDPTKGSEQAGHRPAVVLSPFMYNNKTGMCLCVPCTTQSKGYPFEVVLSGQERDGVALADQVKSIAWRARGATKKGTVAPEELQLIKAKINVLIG
* = called active by the depositor. Sampled rows, rich in hits. Any-hit rate of the full collection: about 1.7%.

Cc1ccc(-c2nnc(SCC(=O)Nc3ccc4c(c3)oc3ccccc34)n2C)c(Cl)c1 was read as Vc quorum ag 3.1, DUSP3 inh 59.4*, PfHsp40 yeast -0.4, SARS 3CLpro inh 4.7, BJeLR lethal 11.8 and MazEF act -6.9.
Screening CCC(C)C(CO)NCCCn1cnc2c(SC)ncnc21 (configuration not stated) returned Vc quorum ag -0.1 and MazEF act -2.6.
`CCCn1c(SCC(=O)Nc2ccccc2OC)nnc1-c1ccco1` gave Vc quorum ag -0.3, DUSP3 inh 31.7, PfHsp40 yeast -1.8, SARS 3CLpro inh -1.0, BJeLR lethal 30.2 and MazEF act 3.8.
For CCC(C)c1ccc(N(CC(=O)NC(C)(C)C)C(=O)CNC(=O)c2cccs2)cc1 (configuration not stated) the results were Vc quorum ag -0.3, DUSP3 inh 3.5, PfHsp40 yeast 2.3, SARS 3CLpro inh -2.5, BJeLR lethal -0.4 and MazEF act -45.9.
For Cn1cc(C=C(C#N)C#N)c2ccccc21 the results were Vc quorum ag 0.4, DUSP3 inh -0.1, PfHsp40 yeast -1.1, SARS 3CLpro inh -1.5, BJeLR lethal -14.1 and MazEF act 154.2*.
Screening CCOC(=O)/C=c1/s/c(=C/c2ccc3cc(OC)ccc3c2)c(=O)n1CC(=O)NCC1CCCO1 (configuration not stated) returned Vc quorum ag inactive, PfHsp40 yeast -0.8 and MazEF act 80.0*.
Screening COc1cc(C2(c3ccc(O)c(OC)c3)C(=O)Nc3c(C)cc(Br)cc32)ccc1O returned Vc quorum ag -0.5, PfHsp40 yeast 7.0, BJeLR lethal -5.3 and MazEF act 10.0.
`O=C1C2C3C=CC(C3)C2C(=O)N1CNc1ccccn1` (configuration not stated) gave Vc quorum ag 0.8, DUSP3 inh 18.8, PfHsp40 yeast 43.6*, SARS 3CLpro inh 0.7, BJeLR lethal -3.4 and MazEF act 17.3.
C[C@@H]1CN([C@H](C)CO)C(=O)CCCn2nncc2CO[C@H]1CN(C)C(=O)NC1CCCCC1 was read as Vc quorum ag -0.6 and MazEF act 8.6.
O=C(NCCCN1CCCC1=O)c1ccc2c(c1)NC(=O)C(N1CCOCC1)S2 (configuration not stated) was read as Vc quorum ag 1.8, DUSP3 inh -4.9, PfHsp40 yeast 0.3, SARS 3CLpro inh -0.4, BJeLR lethal 6.1 and MazEF act -19.2.
For CC(NC(=O)CN1C(=O)NC2(CCc3ccccc32)C1=O)c1ccc2c(c1)OCCO2 (configuration not stated) the results were Vc quorum ag inactive, PfHsp40 yeast -1.8 and MazEF act 6.3.
For Cc1ccc(NC(=O)C(C)N2C(=O)C3C4CC(C(Br)C4Br)C3C2=O)cc1 (configuration not stated) the results were Vc quorum ag 38.0*, DUSP3 inh 27.0, PfHsp40 yeast 2.1, SARS 3CLpro inh -4.1, BJeLR lethal -7.7 and MazEF act 5.5.
For CN(C)CC(CCC(CN(C)C)C(O)(c1ccccc1)c1ccccc1)C(O)(c1ccccc1)c1ccccc1 (configuration not stated) the results were DUSP3 inh 27.2, SARS 3CLpro inh -0.4, BJeLR lethal 83.2* and MazEF act 15.1.
Screening CCCCCOc1ccc(OC(=O)c2ccncc2)cc1 returned Vc quorum ag inactive, DUSP3 inh 20.0, PfHsp40 yeast 73.5*, SARS 3CLpro inh 3.4, BJeLR lethal 0.0 and MazEF act 1.1.
`COc1ccc(CCN2CCCC(CN(C)Cc3cc(OC)ccc3OC)C2)cc1` (configuration not stated) gave Vc quorum ag 0.2, DUSP3 inh -1.9, PfHsp40 yeast -0.6, SARS 3CLpro inh -5.5, BJeLR lethal -4.8 and MazEF act -9.3.
COc1cc(C(=O)NCC(c2cccs2)N2CCOCC2)cc(Br)c1OCc1ccccc1 (configuration not stated) was read as Vc quorum ag -0.6, PfHsp40 yeast 132.5* and MazEF act 0.3.
`Cc1ccc(NC(=O)c2cc(N3C(=O)C=CC3=O)ccc2Cl)cc1C` gave Vc quorum ag 0.8, DUSP3 inh -10.5, PfHsp40 yeast 293.9*, SARS 3CLpro inh -2.0, BJeLR lethal -7.1 and MazEF act 2.9.
Screening Cc1cc(Nc2ccc(Cl)cc2)nc(-c2ccccc2O)n1 returned Vc quorum ag 0.9, DUSP3 inh -10.0, PfHsp40 yeast 71.5*, SARS 3CLpro inh -1.9, BJeLR lethal -1.9 and MazEF act 16.5.
CCOc1ncccc1C(=O)OCc1csc(CC(=O)Nc2ccccc2C)n1 was read as Vc quorum ag inactive, PfHsp40 yeast 1.1 and MazEF act -32.4.
For Cn1c(SCC#N)nnc1-c1ccc2c(c1)OCO2 the results were Vc quorum ag 16.7*, DUSP3 inh 7.5, PfHsp40 yeast -1.7, SARS 3CLpro inh 4.3, BJeLR lethal -5.9 and MazEF act 16.6.
For O=C(Nc1ccccc1Cl)ON=C1c2ccccc2-c2ccccc21 the results were Vc quorum ag inactive, DUSP3 inh 30.2, PfHsp40 yeast 88.4*, SARS 3CLpro inh 6.1, BJeLR lethal -8.9 and MazEF act 8.0.
For CC(Sc1ncnc2sccc12)C(=O)Nc1ccc(S(=O)(=O)N2CCOCC2)cc1 (configuration not stated) the results were Vc quorum ag -0.5, PfHsp40 yeast 1.2 and MazEF act 3.0.
COc1cccc(N2C(=O)[C@H]3C(C(=O)c4cnccn4)=NN[C@H]3C2=O)c1 was read as Vc quorum ag 4.2, DUSP3 inh 11.2, PfHsp40 yeast 0.5, SARS 3CLpro inh 3.0, BJeLR lethal 14.2 and MazEF act -61.1.
For CC12CC(NC(=O)N1c1cccc(C(=O)Nc3ncn[nH]3)c1)c1ccccc1O2 (configuration not stated) the results were Vc quorum ag -2.0, DUSP3 inh -10.5, PfHsp40 yeast -1.5, SARS 3CLpro inh 0.8, BJeLR lethal -1.7 and MazEF act 59.3*.
Screening Cc1nc(Sc2ccccc2)c(C#N)c(C)c1[N+](=O)[O-] returned Vc quorum ag -1.6, DUSP3 inh -0.3, PfHsp40 yeast 26.7*, SARS 3CLpro inh 4.1, BJeLR lethal -2.2 and MazEF act 1.9.
Screening Cc1ccc(NC(=O)C(=O)Nc2ccc(C)cn2)nc1 returned Vc quorum ag -0.2, DUSP3 inh 3.9, PfHsp40 yeast 0.4, SARS 3CLpro inh 2.0, BJeLR lethal 7.7 and MazEF act 0.9.
`COc1cccc(CN2CCN(C(=O)C3CCC(=O)N(C4CCCC4)C3)CC2)c1` (configuration not stated) gave Vc quorum ag 0.0, DUSP3 inh 51.2*, PfHsp40 yeast -1.0, SARS 3CLpro inh -4.3, BJeLR lethal 2.9 and MazEF act 1.1.
`Cc1cccc(N(C)S(=O)(=O)c2c(C)[nH]c(C)c2C(=O)N2CCCC2)c1` gave Vc quorum ag inactive, DUSP3 inh 54.2*, PfHsp40 yeast 0.2, SARS 3CLpro inh -3.2, BJeLR lethal 3.9 and MazEF act 11.0.
